Molecules are shown by their SMILES. The source made the active and inactive calls.

System in one test: not listed separately
Briefly: CREB reporter modulators under forskolin, primary screen, cell-based, PC12, CRE-LacZ reporter, forskolin-stimulated (AID 1146).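 Note: PC12 cells with 6xCRE LacZ reporter stimulated by forskolin 10 µM; beta-galactosidase reporter signal reflecting CREB driven transcription.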 Conditions: luminescence, 4.5 h, higher = more signal, called active from +8 up or from −8 down.
Regarding `COC(=O)C(CC#Cc1ccc2c(c1)[C@]1(C(=O)N2)[C@H](c2ccc(O)cc2)N2[C@H](c3ccccc3)[C@H](c3ccccc3)OC(=O)[C@H]2[C@@H]1C(=O)N1CCc2cc(OC)c(OC)cc2C1)C(=O)OC`, the z-score was 0.351 (inactive). For `C[N+](C)(C)CCCCCCNC(=O)[C@H]1C[C@H]2C(=O)NCC(=O)N2[C@H]1c1cccc(OCCO)c1`, the z-score was -0.487 (inactive). Still for that read-out and setting: then `COC(=O)c1c(CC[C@@H](CO)NC(=O)N[C@@H](Cc2ccccc2)Cn2cc(-c3cncn3C)nn2)oc(C(C)=O)c1C(=O)OC`, with -0.566 (inactive). Same read-out and setting: with `O=C1O[C@@H](c2ccccc2)[C@@H](c2ccccc2)N2[C@@H](c3ccc(O)cc3)[C@]3(C(=O)Nc4ccc(C#CC5=CCCCC5)cc43)[C@@H](C(=O)N3CCCCCCC3)[C@H]12` the figure was -0.782 (inactive).

On to `COC(=O)C1=CC(CCCO)=CC(C2CC2)N(Cc2cccc(OC(F)(F)F)c2)C=C1C(=O)OC` (stereo not given), for which the z-score is 0.969 (inactive). The same measure, in the same setting: with `COCCOC(=O)N1C(=O)[C@@]2(c3cc(C#CCC(C(=O)OC)C(=O)OC)ccc31)[C@H](C(=O)N1CCCCCCC1)[C@H]1C(=O)O[C@H](c3ccccc3)[C@H](c3ccccc3)N1[C@@H]2c1ccccc1OCCO` the figure was -0.981 (inactive); with `COCCOC(=O)N1C(=O)[C@@]2(c3cc(C#CCCO)ccc31)[C@H](c1ccccc1OCCO)N1[C@H](c3ccccc3)[C@H](c3ccccc3)OC(=O)[C@H]1[C@@H]2C(=O)N1CCc2cc(OC)c(OC)cc2C1`, 0.385 (inactive); with `COC(=O)[C@@H]1N=C(c2ccc(OCCCO)cc2)O[C@@H]1c1ccccc1CN=[N+]=[N-]`, 0.0126 (inactive). Same read-out and setting: with `COC(=O)[C@H](Cc1ccc(O)cc1)N1CC2=CCCC=C[C@@H]2[C@H]1[C@H](O)Cc1ccccc1` the figure was 1.24 (inactive); with `C=CC[C@@]1(C(=O)N(C)C)N=C(c2ccc(OCCCO)cc2)O[C@@H]1c1ccccc1`, 0.535 (inactive).

For the next test, the target named is Streptavidin (Streptomyces avidinii) (UniProt P22629). Briefly: streptavidin binders on small-molecule microarray, primary screen, artefact control for SMM compound annotation, biophysical, 635/667 nm fluorescence (AID 1147).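 Note: signal reflects streptavidin binding to arrayed compounds as a control protein.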 Conditions: streptavidin binding, higher = more signal.
Streptavidin (Streptomyces avidinii), sequence (P22629 whole entry, looked up): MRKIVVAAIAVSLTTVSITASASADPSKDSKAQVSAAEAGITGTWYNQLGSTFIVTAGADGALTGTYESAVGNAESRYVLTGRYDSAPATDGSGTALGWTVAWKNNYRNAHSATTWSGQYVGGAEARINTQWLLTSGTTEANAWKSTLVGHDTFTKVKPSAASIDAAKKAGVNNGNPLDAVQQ
The molecule `CO[C@H]1O[C@H](CO)[C@@H](OC(=O)Nc2ccccc2)[C@@H]2OC(=O)[C@H](Cc3ccccc3)C/C=C/C[C@@H](Cc3ccccc3)C(=O)O[C@@H]12` registered a composite z-score of 0.564. `CCCCC(=C=CC[C@@H](O)c1ccc(OCCO)cc1)C[C@@H](O)c1ccccn1` yielded a composite z-score of -0.0544. On the same count and under the same terms, then `C=CCC(OC(C)=O)[C@@H]1[C@@H](N(Cc2cccc3ccccc23)C(=O)c2ccc(-c3ccccc3)cc2)c2cc(OCCCO)ccc2N1C(=O)c1ccc2ccccc2n1` (stereo not given in full), with 0.582. The same measure, in the same setting: then `COCCOC(=O)N1C(=O)[C@@]2(c3cc(C#CC4(O)CCCCCC4)ccc31)[C@H](c1ccc(OCCO)cc1)N1[C@H](c3ccccc3)[C@H](c3ccccc3)OC(=O)[C@H]1[C@@H]2C(N)=O`, with 0.213. The same measure, in the same setting: with `COc1ccc([Si](C)(C)[C@H]2[C@H](CCO)O[C@@]3(C(=O)N(Cc4ccc(N5CCOC5=O)cc4)c4ccccc43)[C@@H]2C)cc1` the figure was 0.346.

The molecule `Cc1c(-c2ccc(-c3ccc(Cl)c(Cl)c3)o2)nc(-c2ccccc2)c2c1CO[Si]2(C(C)C)C(C)C` had a composite z-score of -0.107. Consider `O=C1OCCC=C[C@H]2OC34C=CCN(CCN5CCOCC5)C(=O)[C@H]3N(CCCO)C(=O)[C@@H]4C12` (stereo not given in full), for which the composite z-score is -0.613. Still for that read-out and setting: with `COC(=O)[C@@]1(Cc2ccc(F)cc2)[C@H]2c3cc(C(=O)N(C)C)n(CCO)c3C[C@H]2CN1C(=O)c1ccccc1` the figure was -0.208. On the same count and under the same terms, with `CC(C)C[C@H]1NC(=O)[C@@H](C)NC(=O)[C@@]23C(=O)N[C@@H](Cc4ccccc4)C2[C@H](C)[C@@]2(C)O[C@H]2C3/C=C/C/C=C\CNC1=O` (stereo not given in full) the figure was -0.535; with `N#Cc1ccc(C(O)C2C=CC3C(=O)N(c4ccccc4)C(=O)C3N2Nc2ccc([N+](=O)[O-])cc2)cc1` (stereo not given), 1.86; with `CN(C)CCCC[C@@H]1NC(=O)[C@@H]2C[C@H](C(=O)NCc3ccc(F)cc3)[C@H](c3ccc(O)cc3)N2C1=O`, -0.574. The same measure, in the same setting: with `CC(=O)c1ccc(C(O)C2C=CC3C(=O)N(C)C(=O)C3N2NC(=O)OC(C)(C)C)cc1` (stereo not given) the figure was 1.83; with `CO[C@H]1O[C@H](CO)[C@@H](OC(=O)Nc2ccc3c(c2)OCO3)[C@@H]2OC(=O)[C@@H](Cc3ccccc3)C/C=C/C[C@H](Cc3ccccc3)C(=O)O[C@@H]12`, 0.294.

For `O=C1NC(=O)C2C1C=CC(C(O)c1cccc(O)c1)N2Nc1ccc(Cl)cc1Cl` (stereo not given), the composite z-score is 0.423. Still for that read-out and setting: then `Cc1ccc(S[C@]2(C(=O)NCCCN(C)C)CC(=O)N(Cc3ccccc3Cl)[C@@H]2c2ccc(CO)cc2I)cc1`, with -0.245.

The values above are taken from PubChem BioAssay.
